PKM2 activator: increases activity of human pyruvate kinase M2. purified PKM2, Kinase-Glo ATP luminescence, activation; response scale: 0% is enzyme alone, no compound. Potency, µM (doses to about 57.5 µM), inactives show top-dose activation, usual class: activators. 260,000 tested, 0.34% active; also: nearly all actives have a fitted effect of over 55% in size
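Purified hPK-M2 (>95% pure) converted ADP (0.1 mM final) to ATP with 0.5 mM PEP in 50 mM imidazole pH7.2, KCl, MgCl2, Tween 20, BSA; 1 h at room temperature. ATP detected by Kinase-Glo luminescence.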
BLM inh-1: Bloom syndrome helicase (human) inhibition | Potency, µM (doses to about 56.1 µM), for the others: at the highest dose activity change, negative = inhibition, most hits filed as inhibitors | AID 2528 | recombinant BLM DNA unwinding, fluorescence dequenching | 350,000 tested, 0.2% active;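 also: plate controls were vehicle for no effect and no enzyme for full effect; nearly all actives have a fitted effect of over 35% in size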
APE1 inh: APE1 (human) endonuclease inhibition; recombinant APE1, TAMRA/BHQ-2 abasic DNA cleavage fluorescence; AID 2517; 350,000 tested, 0.35% active; P27695; Potency, µM (highest dose often 65.8 µM), inactives show at the top dose activity change, negative = inhibition, hits mostly inhibitors;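 also: plate controls were vehicle for no effect and reference inhibitor for full effect; nearly all actives have a fitted effect of over 55% in size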
Target sequence (P27695 whole entry, looked up): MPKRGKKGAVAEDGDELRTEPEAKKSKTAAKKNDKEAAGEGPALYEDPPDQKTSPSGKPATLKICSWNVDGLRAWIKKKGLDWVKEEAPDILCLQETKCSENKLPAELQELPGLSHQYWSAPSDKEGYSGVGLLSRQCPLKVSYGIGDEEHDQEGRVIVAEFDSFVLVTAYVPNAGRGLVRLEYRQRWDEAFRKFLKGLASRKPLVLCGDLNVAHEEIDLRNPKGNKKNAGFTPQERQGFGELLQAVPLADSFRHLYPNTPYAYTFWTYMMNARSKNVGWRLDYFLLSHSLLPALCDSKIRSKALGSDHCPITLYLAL
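Kinetic fluorescence read (525 ex/598 em nm, three reads 60 s apart) of AP-site incision; signal = third minus first read. Enzyme 0.75 nM, dual-labelled THF duplex 50 nM, compound preincubation 15 min RT.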
JMJD2E inh: inhibitors of human JMJD2E histone demethylase. B2RXH2. JMJD2E catalytic domain, FDH-coupled NADH fluorescence (FDH is formaldehyde dehydrogenase). Potency, µM (series often up to 57.1 µM), inactives show at the top dose activity change, negative = inhibition, actives largely listed as inhibitors. 230,000 tested, 1.6% active; active = well fitted inhibition curve with a large enough effect, not every such curve was filed as active; inconclusive = small, poorly fitted or top-dose-only effect, or another doubt; inactive = no such curve, though single readings can be large or run the other way;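 also: 0% = wells with enzyme and -100% = buffer wells without enzyme; nearly all actives have a fitted effect of over 50% in size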
RECQ1 inh-1: inhibitors of human RECQ1 DNA helicase | RECQ1 DNA unwinding, red fluorescence kinetic read | P46063 | AID 2549 | Potency, µM (top dose mostly 57.3 µM), without a hit: top-dose activity, negative = inhibition, most hits filed as inhibitors | 240,000 tested, 0.54% active;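 also: plate controls were vehicle for no effect and no enzyme for full effect; nearly all actives have a fitted effect of over 30% in size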
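RECQ1T1 50 nM; forked duplex (20 bp + 30-nt ss tails) 200 nM, ATP 2 mM final; pH 8.0, 2 mM MgCl2, 2.5 ug/ml poly(dI-dC); 15 min compound preincubation; discontinuous kinetic read over 2 h at RT.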
BLM inh-2: BLM (human) helicase inhibition, confirmation; shares compounds with BLM inh-1; BLM DNA unwinding, fluorescence quenching, biochemical; Potency, µM, without a hit: max response, negative = inhibition, most hits filed as inhibitors; 220 tested, 40% active;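 also: strand separation dequenches TAMRA so unwinding raises red fluorescence; series mostly up to about 69 µM; nearly all actives have a fitted effect of over 45% in size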
RECQ1 inh conf: confirmation of human RECQ1 helicase inhibitors; Potency, µM (top dose mostly 229 µM), without a hit: top-dose activity change, negative = inhibition, most hits filed as inhibitors; 610 tested, 28% active; shares compounds with RECQ1 inh-1; RECQ1 helicase DNA unwinding, fluorescence; also: nearly all actives have a fitted effect of over 45% in size
ADP FP counter: ADP displacement flagged in RECQ1 inhibitor counter-screen; shares compounds with RECQ1 inh-1; ADP fluorescence polarization displacement counterscreen; Potency, µM (titrated, usually from 228 µM), inactives show at the top dose activity change, negative = inhibition, hits mostly inhibitors; 530 tested, 27% active; also: nearly all actives have a fitted effect of over 45% in size
RECQ1 inh-2: RECQ1 helicase inhibition confirmed, round 2; shares compounds with RECQ1 inh-1; recombinant RECQ1 DNA unwinding, red fluorescence; 1,100 tested, 15% active; Potency, µM (doses to about 119 µM), for inactives: at the top dose activity, negative = inhibition, usual class: inhibitors; AID 504841; also: nearly all actives have a fitted effect of over 50% in size
* hit, by the source's call; i = inactive; u = inconclusive; x = not tested or not shown; [ ] = another dose, or the depositor's remark. This excerpt belongs to a sample that is enriched for hits. Unless noted, calls follow the shape of the dose curve; as a rule, active = well fitted curve in the direction sought with a large enough effect; inconclusive = small, poorly fitted or top-dose-only effect, or another doubt; inactive = no such curve, though single readings can be large; an effect the other way counts as inactive or inconclusive. Unless noted, % is scaled to controls: 0 for no effect and ±100 for the full control effect; potency is read from the fitted curve at half-maximal effect.

SMILES	PKM2 activator	BLM inh-1	APE1 inh	JMJD2E inh	RECQ1 inh-1	BLM inh-2	others
O=C(COC(=O)C1(c2ccc(F)cc2)CCCC1)NCc1ccco1	x	22.4µM*	-10.3%	-9.4%	u	-10.8%
O=C(Nc1ccc2nc(-c3ccco3)c(-c3ccco3)nc2c1)N1CCN(c2ccccn2)CC1	u	4.47µM*	8.3%	5.1%	-1.2%	u
O=c1c(O)c(-c2ccccc2O)oc2cc(O)cc(O)c12	x	-2.7%	-4.8%	x	-4.3%	x
CCCCCCCCCCCC	x	4.9%	-5.7%	x	-18.3%	x
Cc1ccc(NS(=O)(=O)c2ccc(NC(=O)c3cccc(NC(=O)C(C)C)c3)cc2)cc1	-1.8%	-10.8%	-3.2%	-1.3%	u	x	RECQ1 inh-2=-16.6%
O=C(O)c1ccc(S(=O)(=O)/N=C2\C=C(Nc3ccccc3F)C(=O)c3ccccc32)cc1	-4.4%	8.91µM*	17.1%	x	x	16.2µM*
N#Cc1cccc(CS(=O)(=O)c2nc3ccccc3s2)c1	x	-1.7%	0.8%	3.3%	0.0%	x
Cc1ccccc1N1CC(c2nc3ccccc3n2Cc2ccc(Br)cc2)CC1=O (stereo not drawn)	x	-0.9%	x	x	x	x
CC(NC(=O)/C(=C/c1ccc2c(c1)OCO2)NC(=O)c1cccc([N+](=O)[O-])c1)C(=O)O (stereo not drawn)	11.6%	-3.7%	15.5%	u	-5.5%	x	RECQ1 inh conf=14.0%;ADP FP counter=-14.8%
O=S(=O)(c1ccccc1)N1N=C(c2cccs2)CC1c1ccc(F)cc1 (stereo not drawn)	-12.8%	-11.2%	-8.2%	-6.0%	-7.8%	x
O=C(Cc1cccs1)Nc1ccc(S(=O)(=O)N2CCCC2)cc1	u	17.8µM*	-1.6%	0.5%	26.0%	u
c1ccc(CSc2ncnc3sccc23)cc1	u	-8.8%	3.6%	6.7%	i	x
CCOC(=O)Cc1csc(SCC(=O)Nc2sc3c(c2C(N)=O)CCC3)n1	12.5%	-21.1%	u	u	u	x	RECQ1 inh-2=u
COc1ccc(-c2csc(NC(=O)CSc3nc(C)nc4sc(C(=O)O)c(C)c34)n2)cc1	u	31.6µM*	-1.8%	-10.9%	-18.2%	32.4µM*
Cc1cnc(CNc2nc(-c3ccc(N(C)C)cc3)nc3ccccc23)cn1	x	28.2µM*	-4.1%	u	u	20.4µM*	RECQ1 inh-2=u
COc1ccccc1-n1cnnc1SCC(=O)c1cc(C)n(Cc2cccs2)c1C	-0.4%	-3.7%	u	-21.9%	u	x	RECQ1 inh-2=-10.8%
O=C(O)CSc1cc(C(=O)c2cc(F)ccc2O)cn2c(=O)c3c(-c4ccccc4)csc3nc12	6.7%	25.1µM*	-6.0%	4.9%	-26.4%	u
CC1(C)C(=O)NC2=C1C(=O)C(=O)c1ccccc12	x	2.51µM*	u	u	8.91µM*	5.13µM*	RECQ1 inh conf=0.501µM*;ADP FP counter=8.91µM*
COc1ccccc1/C=C/C=c1\sc2nc(=O)c(Cc3ccccc3)nn2c1=O	-1.1%	u	u	u	u	x	RECQ1 inh-2=u
O=C(CNC(=O)/C=C/c1ccco1)N=Nc1c(O)[nH]c2ccccc12	x	20µM*	8.44µM*	x	x	20.4µM*
CC(C)Cn1c(N)c(C(=O)NCC2CCCO2)c2nc3ccccc3nc21 (stereo not drawn)	26.7%	8.91µM*	-6.7%	u	13.5%	-10.5%
CC(=O)N[C@@H]1C(O[C@H]2O[C@H](C(=O)O)C(O)[C@H](O)[C@H]2O)[C@H](O)[C@@H](CO)O[C@H]1O[C@@H]1C(C(=O)O)O[C@@H](O[C@H]2[C@H](O)[C@@H](CO)OC(O)[C@@H]2NC(C)=O)[C@H](O)[C@H]1O (stereo partly drawn)	x	0.9%	x	x	x	x
